# Laboratory results published in PubChem BioAssay AID485317 (Broad Institute, 2010).
# The campaign covered roughly 290,000 compounds. About 11,000 (3.8%) were called active. The full list was thinned out, with actives kept by preference. Unmarked numbers belong to inactive results.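 Rule for the calls: active = mean replicate inhibition above about 79%, with every replicate also reaching it (limit read from the data); inconclusive = only one of the two criteria met; inactive = mean below limit and not every replicate reaching it.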
# Target: FAD-linked sulfhydryl oxidase ALR (Homo sapiens) (UniProt P55789)
# Experiment: inhibitors of human ALR sulfhydryl oxidase, primary screen, biochemical, H2O2 detection, HRP-luminol luminescence, single point (AID 485317)
# Details: purified ALR, DTT oxidation, active compounds read high, concentration not given here
# Chain of FAD-linked sulfhydryl oxidase ALR (Homo sapiens) (P55789 whole entry, looked up): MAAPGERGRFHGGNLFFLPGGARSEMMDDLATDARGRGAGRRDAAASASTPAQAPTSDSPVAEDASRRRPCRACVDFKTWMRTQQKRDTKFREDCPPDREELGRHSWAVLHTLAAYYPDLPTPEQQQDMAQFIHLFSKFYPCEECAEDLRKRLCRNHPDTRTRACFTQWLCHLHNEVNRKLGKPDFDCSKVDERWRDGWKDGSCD
row,SMILES,inhibition
1,COC(OC)c1ccnc(SCc2ccccc2Cl)n1,-8.94%
2,COc1ccc2sc(N(CCCN(C)C)C(=O)c3ccc(S(=O)(=O)N(C)C4CCCCC4)cc3)nc2c1,-5.65%
3,CCCCCCc1ccc(O)cc1O,84.4% (active)
4,COc1ccc(C2(C)ON(c3ccccc3C(F)(F)F)C2=O)cc1 (centres undefined),1.44%
5,O=C(CSc1nnc(Nc2ccccc2F)s1)NC1CCCC1,-1.36%
6,O=C(NCCS(=O)(=O)N1CCN(c2ccccc2)CC1)c1ccco1,4.33%
7,COc1ccc(-c2cc3ncccc3cn2)cc1,23.1%
8,Cc1ccc(NC(=O)C/C(N)=N/O)cc1Cl,-7.95%
9,COCCn1c(SCC(=O)Nc2ccc3c(c2)CCC3)nc2ccccc2c1=O,-0.883%
10,Cn1c(SCC(=O)Nc2cccc(O)c2)nnc1-c1ccc(S(=O)(=O)N2CCOCC2)cc1,16.7%
11,CCCc1cc(=O)[nH]c(SCC(=O)Nc2ccc(C(=O)Nc3ccccc3OC)cc2)n1,-0.142%
12,CN(Cc1cccs1)C(=O)CN1C(=O)c2ccccc2S1(=O)=O,1.6%
13,CC1CCN(C2=NC(=O)/C(=C/c3ccc(O)cc3)S2)CC1,98.6% (active)
14,O=C(O)/C=C/C(=O)Nc1ccc(F)cc1F,5.9%
15,COc1cc2ccccc2cc1C(=O)Nc1ccc(N2CCOCC2)cc1,-0.59%
16,O=C(N=C1SC2CS(=O)(=O)CC2N1c1ccccc1)c1ccccc1 (centres undefined),-1.67%
17,O=C(CCC(=O)c1cccs1)Nc1nc2ccccc2s1,-15.5%
18,Cc1nc2ccc(C(=O)N/N=C/c3ccc(O)cc3)cc2[nH]1,99% (active)
19,CCC(C)c1ccccc1N1CC(C(=O)N2CCN(S(=O)(=O)c3ccc(F)cc3)CC2)CC1=O (centres undefined),1.3%
20,CC(=O)Nc1cccc(NC(=O)CSc2nccn2Cc2ccc(F)cc2)c1,98.1% (active)
21,C=CCn1c(Cn2nnc3ccccc32)nnc1SCC(=O)N/N=C/c1cc(Br)cc(OC)c1O,98.4% (active)
22,Cc1cccn2cc(-c3cccc(S(=O)(=O)N4CCCCC4)c3)nc12,90.9% (active)
23,O=C(CSCc1ccccc1Cl)NNC(=O)c1ccccc1,99.6% (active)
24,C=CCn1c(SCC(=O)CC(=O)OCC)nc2cc(C(=O)N3CCC(C(N)=O)CC3)ccc2c1=O,26.8%
25,CN1C(=O)/C(=C\c2ccc(-c3ccccc3)o2)SC1=S,-6.32%
26,COCCn1c(C)cc(C(=O)CSc2nnc(C3CC3)n2C2CC2)c1C,13.1%
27,COc1ccccc1-c1oc2ccccc2c1C#CCCCCO,-1.62%

row,SMILES,inhibition
1,CN1CCN(S(=O)(=O)c2ccc(Nc3ccc(F)cc3)nc2)CC1,-2.65%
2,COc1ccccc1CCNC(=O)C(=O)NCCC1CCCCN1S(=O)(=O)c1cccs1 (centres undefined),-56.8%
3,O=C(Cn1cnc2c(nnn2-c2ccccc2)c1=O)N1CCC(Cc2ccccc2)CC1,-5.43%
4,Clc1ccccc1SCc1nc2ccccc2[nH]1,-0.577%
5,Cc1csc2nc(O)c(C(=O)NCCN3CCOCC3)c(=O)n12,7.69%
6,C/C(=C/c1ccccc1)C(=O)N1CCN(c2ccccc2)CC1,44%
7,Cc1c(C)n2c(SCC(=O)NC3CCCC3)nnc2[nH]c1=O,2.18%
8,COc1ccc(C2(O)C(=O)Nc3ccccc32)cc1 (centres undefined),-1.7%
9,CC(=O)Nc1ccc(C(=O)NNC(=O)CCCCC(=O)NNC(=O)c2ccc(NC(C)=O)cc2)cc1,-0.231%
10,Cc1ccc(CSCC(=O)N(C)CC(=O)Nc2cccc(F)c2)cc1,-16.3%
11,Cc1nc2ccccc2c(=O)n1-c1ccc(F)c(NC(=O)c2cccs2)c1,-7.89%
12,COc1ccc(CNC(=O)COC(=O)C(CCSC)N2C(=O)c3ccccc3C2=O)cc1 (centres undefined),-2.44%
13,Cc1sc2ncnc(N3CCC(C(=O)Nc4nc5ccc(Cl)cc5s4)CC3)c2c1C,-1.15%
14,COc1cccc2sc3cc(NCC[C@@H]4CCCN4C)ccc3c(=O)c12,-1.66%
15,Cc1c(C(=O)NC(=S)NCc2cccnc2)oc2ccccc12,93.3% (active)
16,CCN(Cc1ccccc1)C(=O)Cc1ccc(OC)c(S(=O)(=O)N2CCOCC2)c1,-3.18%
17,S=C(NCCc1ccccc1)Nc1ccccc1,12.6%
18,O=C1COc2ccc(C(=O)COC(=O)c3ccccc3Cl)cc2N1,-5.15%
19,CCOc1ccc(Br)cc1S(=O)(=O)Nc1ccc(S(=O)(=O)Nc2cc(C)on2)cc1,13.7%
20,CC1CN(C(=O)COC(=O)c2cccc(NS(=O)(=O)c3ccccc3)c2)CC(C)O1 (centres undefined),2.21%
21,COC(=O)/C=C\C(=O)Nc1cccc([N+](=O)[O-])c1,97.8% (active)
22,COc1ccc(C(=O)N2CCN(c3ncccn3)CC2)cc1S(=O)(=O)N1CCOCC1,-2.44%
23,COC(=O)CSc1nc(C)c2ccc(OC)cc2n1,-12.7%
24,O=C(O)c1ccccc1C(=O)NC1=NN(c2ccccc2)CC1,98.4% (active)
25,O=C(CCCOc1ccccc1)NNC(=O)c1ccc(Cl)cc1,3.44%
26,O=C(C1CCCN(S(=O)(=O)c2ccccc2)C1)N1CCN(c2ccc(F)cc2)CC1 (centres undefined),19.8%
27,CCn1nc(C(=O)NNC(=O)C2CSC3(C)CCC(=O)N23)c2ccccc2c1=O (centres undefined),-0.847%
